Results published in PubChem BioAssay.
Activity calls are given as the source filed them. Unless noted, how the calls were made is not given here.

Tests used:
[1] = A549 cell viability effects, profiling panel, calcein-AM fluorescence, 48 h, basal (AID 1162); conditions: higher = more signal; further: test concentration not given here
[2] = adipocyte viability effects, profiling panel, cell-based, 3T3-L1 adipocytes, calcein-AM fluorescence, 48 h, basal (AID 1163); conditions: 3T3-L1 adipocytes viability, higher = more signal; further: test concentration not given here
[3] = HepG2 cell viability effects, profiling panel, calcein-AM fluorescence, 48 h, basal (AID 1164); conditions: higher = more signal; further: test concentration not given here
[4] = MM1S cell viability effects, profiling panel, calcein-AM fluorescence, 48 h, basal (AID 1165); conditions: higher = more signal;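 further: viability of MM1S multiple myeloma cells under basal unstimulated conditions; test concentration not given here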
[5] = basal RPMI8226 viability, no added stimulus, profiling panel, cell-based, calcein-AM fluorescence, 48 h, PK04 Diversity Set (AID 1166); conditions: RPMI8226 myeloma viability, higher = more signal;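 further: cells grown under basal conditions without added stimulus; test concentration not given here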
[6] = basal HepG2 mitochondrial membrane potential changes, profiling panel, cell-based, JC-1 fluorescence, 24 h, 100 nL compound (AID 1167); conditions: higher = more signal; further: test concentration not given here
[7] = basal 3T3-L1 adipocyte mitochondrial potential changes, profiling panel, cell-based, JC-1 fluorescence, 3T3-L1 adipocytes, 24 h, 100 nL compound (AID 1168); conditions: JC-1 mitochondrial fluorescence, higher = more signal, called active from +8 up or from −8 down; further: test concentration not given here
[8] = basal RPMI8226 mitochondrial membrane potential changes, profiling panel, cell-based, JC-1 fluorescence, 24 h, 100 nL compound (AID 1169); conditions: RPMI8226 myeloma, JC-1 mitochondrial potential fluorescence, higher = more signal; further: test concentration not given here
[9] = basal MM1S mitochondrial membrane potential changes, profiling panel, cell-based, JC-1 fluorescence, 24 h, 100 nL compound (AID 1170); conditions: higher = more signal; further: test concentration not given here
[10] = A549 lung cancer cell viability effects, profiling panel, resazurin fluorescence, 24 h, PK04 Diversity Set (AID 1171); conditions: higher = more signal, called active from +8 up or from −8 down; further: test concentration not given here
[11] = HepG2 liver cancer cell viability effects, profiling panel, resazurin fluorescence, 24 h, PK04 Diversity Set (AID 1172); conditions: higher = more signal; further: test concentration not given here
[12] = basal S. cerevisiae growth modulation, no modifier, primary screen, OD600, strain BY4716, 24 h, basal condition (AID 1173); conditions: OD600, 24 h, higher = more signal, called active from +8 up or from −8 down
[13] = MM1S myeloma cell viability, profiling panel, resazurin fluorescence, basal, 24 h, PK04 Diversity Set (AID 1174); conditions: higher = more signal, called active from +8 up or from −8 down;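 further: MM1S multiple myeloma cell line; test concentration not given here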
[14] = molecular target: Dihydroorotate dehydrogenase (quinone), mitochondrial (Plasmodium falciparum (isolate 3D7)) (UniProt Q08210); assay: PfDHODH enzyme inhibitors, primary screen, biochemical, C-terminal His tag, absorbance 600 nm (AID 1175); conditions: DCIP absorbance 600 nm, higher = more signal, called active from +8 up or from −8 down;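 further: recombinant parasite enzyme with a five histidine tag at its C terminus; test concentration not given here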
[15] = P. aeruginosa biofilm formation inhibitors, primary screen, strain PAO1, LB-PBS medium, absorbance 600 nm (AID 1176); further: test concentration not given here; conditions: P. aeruginosa PAO1 growth/biofilm, A600, 12 h; higher = more signal
[16] = S. cerevisiae RM11-1a growth modifiers, primary screen, strain RM11-1a, OD600, basal, 24 h (AID 1177); conditions: OD600, 24 h, higher = more signal, called active from +8 up or from −8 down;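 further: cultures grown under basal conditions with no added stressor; test concentration not given here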
[17] = E. coli acrAB mutant growth effects, primary screen, E. coli filamentation inducers, strain DRC39, OD650, 24 h (AID 1178); conditions: higher = more signal, called active from +8 up or from −8 down;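 further: growth measured as culture turbidity by optical density at 650 nm; test concentration not given here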
[18] = E. coli acrAB mutant growth effects, primary screen, E. coli filamentation inducers, strain DRC39, OD650, 48 h (AID 1179);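 further: screen aims at cell division blockers that make cells filament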; conditions: E. coli DRC39 delta-acrAB growth, higher = more signal, called active from +8 up or from −8 down
[19] = RPMI8226 myeloma cell viability, profiling panel, resazurin fluorescence, basal, 24 h, PK04 Diversity Set (AID 1180); conditions: higher = more signal;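 further: RPMI8826 multiple myeloma cell line at 5000 cells per well; test concentration not given here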
[20] = molecular target: E3 ubiquitin-protein ligase XIAP (Homo sapiens) (UniProt P98170); assay: XIAP binders, primary screen, biophysical, small-molecule microarray, fluorescence 635 nm (AID 1181); conditions: small-molecule microarray binding, higher = more signal;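 further: score merges 667 nm emission and signal to noise over triplicate slides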
Chain of E3 ubiquitin-protein ligase XIAP (Homo sapiens) (P98170 whole entry, looked up): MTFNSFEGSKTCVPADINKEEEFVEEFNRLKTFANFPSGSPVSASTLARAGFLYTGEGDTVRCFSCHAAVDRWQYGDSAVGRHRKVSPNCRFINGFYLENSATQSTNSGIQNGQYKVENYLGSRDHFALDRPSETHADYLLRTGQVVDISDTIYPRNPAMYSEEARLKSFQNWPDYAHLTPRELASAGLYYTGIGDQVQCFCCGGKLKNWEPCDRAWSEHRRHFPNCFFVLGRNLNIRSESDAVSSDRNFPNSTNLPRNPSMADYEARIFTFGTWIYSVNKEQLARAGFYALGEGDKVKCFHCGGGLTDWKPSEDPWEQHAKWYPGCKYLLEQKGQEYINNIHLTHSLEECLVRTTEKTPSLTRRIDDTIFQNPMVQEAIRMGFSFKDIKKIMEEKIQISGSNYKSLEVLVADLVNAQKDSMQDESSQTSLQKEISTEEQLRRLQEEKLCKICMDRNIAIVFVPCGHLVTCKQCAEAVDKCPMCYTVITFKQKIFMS

Chain of Dihydroorotate dehydrogenase (quinone), mitochondrial (Plasmodium falciparum (isolate 3D7)) (Q08210 whole entry, looked up): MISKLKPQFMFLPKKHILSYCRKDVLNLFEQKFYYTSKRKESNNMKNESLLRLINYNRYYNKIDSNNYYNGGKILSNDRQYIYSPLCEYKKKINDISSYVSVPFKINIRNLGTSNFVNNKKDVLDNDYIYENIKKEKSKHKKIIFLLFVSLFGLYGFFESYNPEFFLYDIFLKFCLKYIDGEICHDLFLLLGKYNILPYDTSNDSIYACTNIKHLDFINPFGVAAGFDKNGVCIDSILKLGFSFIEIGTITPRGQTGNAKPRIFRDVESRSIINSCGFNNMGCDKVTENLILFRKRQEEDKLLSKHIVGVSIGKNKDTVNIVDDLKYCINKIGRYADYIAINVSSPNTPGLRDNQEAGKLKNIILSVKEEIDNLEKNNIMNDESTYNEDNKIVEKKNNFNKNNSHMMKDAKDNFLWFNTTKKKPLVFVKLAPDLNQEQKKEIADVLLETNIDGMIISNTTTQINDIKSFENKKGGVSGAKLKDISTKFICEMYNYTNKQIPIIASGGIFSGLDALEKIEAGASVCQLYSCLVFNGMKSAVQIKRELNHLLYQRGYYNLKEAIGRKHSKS

SMILES	z-score [1]	z-score [2]	z-score [3]	z-score [4]	z-score [5]	z-score [6]	z-score [7]	z-score [8]	z-score [9]	z-score [10]	z-score [11]	z-score [12]	z-score [13]	composite z-score [14]	z-score [15]	z-score [16]	z-score [17]	z-score [18]	z-score [19]	composite z-score [20]
CC1CC/C=C\[C@H]2OC34C=CCN(Cc5ccccc5)C(=O)[C@H]3N(CCO)C(=O)[C@@H]4C2C(=O)O1 (stereo not given in full)	-0.106	1.1	0.337	1.47	-0.105	0.0673	0.488 (inactive)	-0.657	2.1	-0.783 (inactive)	-0.811	-0.73 (inactive)	0.32 (inactive)	0.622 (inactive)	-0.758 (inactive)	0.606 (inactive)	0.98 (inactive)	0.566 (inactive)	0.301	-0.147
CCOC(=O)C[C@H]1[C@H](OC(=O)c2ccc(C(=O)c3ccccc3)cc2)[C@@H](NC(=O)C2CCCCC2)c2cc(OCCCO)ccc2N1C(=O)Cc1ccc(OC)cc1	0.273	0.628	0.918	-0.4	-0.631	1.06	-0.76 (inactive)	0.368	-0.812	-0.0859 (inactive)	-0.531	-0.741 (inactive)	-0.28 (inactive)	-0.085 (inactive)	-0.346 (inactive)	-0.0363 (inactive)	-0.29 (inactive)	0.162 (inactive)	-0.353	-0.141
COC(=O)[C@@]1(Cc2ccccc2)[C@H]2c3cc(C(=O)N4CCCC4)n(Cc4ccccc4)c3C[C@H]2CN1C(=O)c1ccccc1	-1.39	0.988	-0.0065	-2.96	-4.64	0.106	-1.74 (inactive)	-0.737	-0.777	-3.12 (inactive)	-2.54	0.717 (inactive)	-1.12 (inactive)	-0.237 (inactive)	0.895 (inactive)	0.235 (inactive)	-0.78 (inactive)	-0.591 (inactive)	-3.29	0.421
C[N+](C)(C)CCCCCCNC(=O)[C@@H]1C[C@@H]2C(=O)NCC(=O)N2[C@@H]1c1cccc(OCCO)c1	-0.308	0.867	-1.2	-2.7	0.422	-0.844	-0.0181 (inactive)	-0.0934	-1.39	1.46 (inactive)	0.597	-1.33 (inactive)	1.26 (inactive)	-2.3 (inactive)	3.7 (inactive)	-0.257 (inactive)	-0.858 (inactive)	-0.765 (inactive)	0.343	0.0192
Cc1ccc(F)cc1S(=O)(=O)N[C@@H]1CCN(C(=O)c2ccc(OC(C)C)cc2)C1	0.0926	-1.39	-0.471	0.0842	-0.705	-0.14	-0.0993 (inactive)	-0.276	-0.497	-0.216 (inactive)	0.157	-2.17 (inactive)	0.554 (inactive)	-0.431 (inactive)	-0.165 (inactive)	-0.455 (inactive)	1.16 (inactive)	0.427 (inactive)	0.339	0.0336
COCCCNC(=O)[C@@]1(Cc2ccccc2N=[N+]=[N-])N=C(c2ccc(OCCCO)cc2)O[C@H]1c1ccccc1CN=[N+]=[N-]	-0.603	1.66	-0.456	-1.72	-3.93	3.03	0.557 (inactive)	-1.21	-0.593	-1.92 (inactive)	-0.859	-0.255 (inactive)	-1.2 (inactive)	0.283 (inactive)	1.72 (inactive)	0.154 (inactive)	2.63 (inactive)	0.575 (inactive)	-2.25	-0.183
CC(C)NC(=O)[C@@H]1c2ccccc2C(=O)N(Cc2cc(C(F)(F)F)cc(C(F)(F)F)c2)[C@H]1c1ccc(CO)cc1	-0.255	0.884	-0.355	-1.1	-1.42	0.571	0.198 (inactive)	0.967	0.144	0.634 (inactive)	0.447	-0.168 (inactive)	-0.0526 (inactive)	0.357 (inactive)	0.733 (inactive)	0.0633 (inactive)	1.17 (inactive)	0.393 (inactive)	0.25	-0.0141
Cc1ccc(C(C)CC(O)C2C=CC3C(=O)N(Cc4ccccc4)C(=O)C3N2n2cnnc2)o1 (stereo not given)	-0.732	-0.126	-0.705	-0.427	-1.63	-0.254	-1.24 (inactive)	-0.168	1.24	-1.34 (inactive)	-1.13	-9.36 (active)	-0.817 (inactive)	-0.101 (inactive)	0.368 (inactive)	-1.4 (inactive)	-1.46 (inactive)	-1.22 (inactive)	-0.841	0.263
COc1ccc([Si](C)(C)[C@@H]2[C@@H](CC(=O)N(CCO)Cc3ccccc3)O[C@]3(C(=O)N(Cc4ccc(N5CCOC5=O)cc4)c4ccccc43)[C@H]2C)cc1	-0.65	0.603	-1.94	-2.35	-4.21	-0.0678	1.19 (inactive)	-1.01	-1.29	-1.61 (inactive)	-1.12	0.613 (inactive)	-1.85 (inactive)	-0.0014 (inactive)	1.77 (inactive)	0.953 (inactive)	1.16 (inactive)	0.307 (inactive)	-2.31	-0.0333
CCN(CC)c1ccc(N2CC=CC34O[C@@H]5/C=C\CCCOC(=O)C5[C@H]3C(=O)N(CCCCCO)[C@@H]4C2=O)cc1 (stereo not given in full)	0.147	0.184	0.481	-0.459	-0.711	-0.589	-0.267 (inactive)	0.0223	0.515	0.0257 (inactive)	-0.162	-0.606 (inactive)	0.361 (inactive)	-0.706 (inactive)	-0.553 (inactive)	-0.27 (inactive)	-0.388 (inactive)	-0.241 (inactive)	0.681	-0.0264
C=CCC(OC(C)=O)[C@@H]1[C@@H](N(Cc2ccc(-c3ccccc3)cc2)C(=O)Cc2ccc(OC)cc2)c2cc(OCCCO)ccc2N1C(=O)c1ccc(-c2ccccc2)cc1 (stereo not given in full)	0.817	0.397	1.3	0.366	0.368	3.34	0.269 (inactive)	0.298	0.494	1.21 (inactive)	0.192	-1.13 (inactive)	0.833 (inactive)	-0.0887 (inactive)	-0.24 (inactive)	-0.754 (inactive)	1.57 (inactive)	0.807 (inactive)	0.989	0.233
COCCCNC(=O)[C@@H]1c2ccccc2C(=O)N(Cc2cc(F)cc(C(F)(F)F)c2)[C@H]1c1ccc(CO)cc1	0.323	0.0853	0.463	0.575	-0.725	1.25	-0.82 (inactive)	1.15	-0.33	0.301 (inactive)	-0.434	-0.336 (inactive)	-0.522 (inactive)	-1.13 (inactive)	0.36 (inactive)	-0.955 (inactive)	-0.109 (inactive)	-0.0475 (inactive)	-0.197	-0.309
Cc1ccc(-c2cccc(=O)o2)cc1	-0.104	0.796	-0.117	0.0881	-0.774	-1.35	-0.263 (inactive)	-0.177	-0.299	-0.0164 (inactive)	-0.789	-2.2 (inactive)	0.123 (inactive)	-0.919 (inactive)	-0.128 (inactive)	-0.333 (inactive)	-0.418 (inactive)	-0.292 (inactive)	-0.442	-0.0143
COc1ccc([Si](C)(C)[C@@H]2[C@@H](CCO)O[C@]3(C(=O)N(Cc4ccc(N5C(=O)c6ccccc6Oc6ccccc65)cc4)c4ccccc43)[C@H]2C)cc1	-0.738	-0.703	-3.56	-2.31	-3.17	-0.42	0.462 (inactive)	-1.06	-1.68	-1.47 (inactive)	0.0213	2.15 (inactive)	-0.848 (inactive)	-0.343 (inactive)	2.88 (inactive)	4.38 (inactive)	0.365 (inactive)	-0.275 (inactive)	-3.07	-0.203
CC1(C)[C@@H]2CC(C(O)C3C=CC4C(=O)N(c5ccccc5)C(=O)C4N3Nc3ccccc3F)=C[C@@H]1C2 (stereo not given in full)	0.604	-0.297	-0.0679	0.848	0.219	-0.424	-1.07 (inactive)	0.157	-1.41	1.01 (inactive)	1.48	-0.393 (inactive)	0.941 (inactive)	1.09 (inactive)	0.16 (inactive)	-0.393 (inactive)	0.018 (inactive)	0.985 (inactive)	-1.19	0.18
C=CCN1C(=O)[C@@]2(O[C@@H](CCn3cc([C@H](O)c4ccccc4)nn3)[C@H]([Si](C)(C)c3ccc(OC)cc3)[C@H]2C)c2cc(NC(=O)c3ccc(OC)cc3)ccc21	-0.219	-0.143	-0.671	-1.84	-1.69	-0.117	-1.06 (inactive)	-0.991	-0.641	-2.43 (inactive)	-1.55	0.336 (inactive)	-2.19 (inactive)	0.874 (inactive)	0.389 (inactive)	2.42 (inactive)	0.628 (inactive)	0.146 (inactive)	-2.35	0.176
[N-]=[N+]=NCc1ccccc1[C@H]1OC(c2ccc(OCCCO)cc2)=N[C@@]1(Cc1ccccc1N=[N+]=[N-])C(=O)NCCN1CCOCC1	-0.71	-0.675	0.0583	-1.71	-1.52	-0.247	-0.738 (inactive)	-0.841	-0.549	0.0825 (inactive)	-0.634	-1.11 (inactive)	-1.22 (inactive)	1.15 (inactive)	0.591 (inactive)	1.41 (inactive)	-0.0057 (inactive)	-0.357 (inactive)	-1.17	-0.0414
[N-]=[N+]=NCc1ccccc1[C@H]1OC(c2ccc(OCCCO)cc2)=N[C@@]1(Cc1ccccc1N=[N+]=[N-])C(=O)N1CCCCC1	-0.457	-0.5	-0.536	-2.14	-2.79	1.06	0.0871 (inactive)	-0.978	-1.76	-0.409 (inactive)	-0.585	-0.707 (inactive)	-2.42 (inactive)	-0.062 (inactive)	0.879 (inactive)	1.66 (inactive)	-0.457 (inactive)	0.495 (inactive)	-2.94	-0.0062
